Compound activity deposited in PubChem BioAssay by National Center for Advancing Translational Sciences (NCATS).
Compounds with a hit are over-represented: about 6.2% of the library has one in this group of screens.
HT1080 IDH1KD tx – kills HT-1080 cells with IDH1 knockdown; AID 686971; HT-1080 IDH1 knockdown viability, ATP luminescence, 48 h; Potency, µM (highest dose often 46.1 µM), for the others: at the highest dose activity, negative = toxicity, most hits filed as cytotoxic; 2% of 360,000 active;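 also: 0% = DMSO wells and -100% = cell-free medium wells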
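Knockdown cells (IDH1KD HT-1080) received compounds 2 h after plating at 750 cells/well and were kept 48 h at 37 °C in 5% FBS RPMI. A CellTiter-Glo luminescence read gave % activity for curve fitting.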
KB-3-1 tox – kills parental KB-3-1 adenocarcinoma cells | KB-3-1 viability, CellTiter-Glo ATP luminescence, 72 h | Potency, µM (highest dose often 46.1 µM), most hits filed as cytotoxic | 1.4% of 400,000 active; also: % is scaled to controls: 0 for no effect and ±100 for the full control effect; nearly all actives have a fitted effect of over 60% in size
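Using CellTiter-Glo luminescence, growth of non-resistant KB-3-1 adenocarcinoma cells is assessed 72 h after pin-tool compound addition at 37 °C. Normalized responses across the concentration series yield fitted curves.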
HT1080-NT tox – kills 2HG-producing HT-1080-NT fibrosarcoma cells; HT-1080-NT fibrosarcoma viability, CellTiter-Glo ATP luminescence, 48 h; Potency, µM (top dose mostly 46.1 µM), without a hit: top-dose activity, negative = less viability, usual class: cytotoxic; 1.6% of 360,000 active; AID 686970;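 also: NT is the 2HG producing partner of a matched IDH1 knockdown line; 0% = DMSO-treated cells and -100% = media-only wells without cells; nearly all actives have a fitted effect of over 55% in size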
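Viability of the 2HG-overproducing fibrosarcoma line after 48 hours of compound exposure at 37 degrees C was determined by luminescence with CellTiter-Glo, and concentration-effect curves were then fitted and categorized.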
ATXN2 expr inh – reduces ATXN2 reporter expression in HEK-293 cells; HEK-293 ATXN2-luciferase reporter, luminescence, 24 h; Potency, µM (series often up to 57 µM), without a hit: at the highest dose activity change, negative = inhibition, hits mostly inhibitors; 0.72% of 360,000 active; also: % is scaled to controls: 0 for no effect and ±100 for the full control effect; nearly all actives have a fitted effect of over 55% in size
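qHTS (up to 57 uM final) was run with 24 h compound exposure of reporter cells at 37 °C. Each well was multiplexed: SteadyGlo luminescence measured ATXN2-luciferase expression after a fluorogenic Gly-Phe-AFC viability readout (25 uM final).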
KB-V1 cytotox – kills drug-selected multidrug resistant KB-V1 cells; KB-V1 MDR cells viability, CellTiter-Glo, 72 h; Potency, µM (top dose mostly 46.1 µM), most hits filed as cytotoxic; 3.4% of 400,000 active; also: % is scaled to controls: 0 for no effect and ±100 for the full control effect; nearly all actives have a fitted effect of over 60% in size
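Luminescent ATP read-out (CellTiter-Glo, 10 min) measures survival of drug-selected KB-V1 MDR cells after 72 h, 37 degrees C compound exposure. Medium: phenol-red-free DMEM, 10% FBS. Values from fitted concentration-response curves.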
ATXN viability – reduces viability in counter-screen for ATXN expression inhibitors. 0.49% of 400,000 active. Potency, µM (series often up to 56.7 µM), actives largely listed as cytotoxic. AID 651635. S2 cells (HEK-293 line with an ATXN2-luciferase reporter) viability, CellTiter-Fluor protease fluorescence, 24 h; also: nearly all actives have a fitted effect of over 40% in size
* hit, by the source's call; i = inactive; ? = inconclusive; · = no result given. Calls follow the shape of the dose curve; as a rule, active = well fitted curve in the direction sought with a large enough effect; inconclusive = small, poorly fitted or top-dose-only effect, or another doubt; inactive = no such curve, though single readings can be large; an effect the other way counts as inactive or inconclusive. Potency is read from the fitted curve at half-maximal effect.

SMILES	HT1080 IDH1KD tx	KB-3-1 tox	HT1080-NT tox	ATXN2 expr inh	KB-V1 cytotox	ATXN viability
O=C(Nc1ccc(N2CCN(C(=O)c3ccco3)CC2)cc1)c1ccc2c(c1)OCO2	?	5.8µM*	-16.6%	?	i	i
Cc1nn(Cc2ccccc2Cl)c2sc(C(=O)OC3CCCC3=O)cc12 (stereo unspecified)	-28.4%	i	-28.5%	10.9%	6.51µM*	i
CCOc1ccccc1NC(=O)C(OC(=O)c1ccc(N(C)C)cc1)c1ccccc1 (stereo unspecified)	3.1%	i	12.1%	3.4%	9.2µM*	i
Fc1ccc(-c2nc3n(n2)Cc2ccccc2-3)cc1	14.6µM*	?	25.9µM*	52.2%	?	i
Cc1ccc(S(=O)(=O)c2nnn(CC(=O)Nc3ccccc3C)c2N)cc1	·	16.4µM*	·	2.9%	?	i
O=C(c1cc2nc(-c3ccccc3)cc(-c3ccccc3)n2n1)N1CCCC1	7.4%	i	-0.6%	-16.2%	i	i
COc1ccc(-c2cc(C(=O)N3CCc4c(cnc(C)c4CNC(=O)c4ccsc4)C3)[nH]n2)cc1	·	·	·	·	·	i
CCc1ccc2c(c1)NC(=O)C2(C)Cc1ccc(F)cc1 (stereo unspecified)	?	i	?	-38.3%	?	i
CCOC(=O)c1[nH]c2c(c1Cc1ccccc1OC)C(=O)CC(c1ccccc1)C2 (stereo unspecified)	·	i	·	-9.0%	i	i
CCn1cnc2scc(-c3ccccc3)c2c1=O	-11.5%	i	-5.8%	0.4%	i	i
CC(C)c1ccc(CC(=O)N2CCC2(C)C(=O)Nc2ccc3c(c2)OCO3)cc1 (stereo unspecified)	?	?	-11.4%	4.1%	20.6µM*	i
CC12CC3CC(C)(C1)CC(C(=O)NC(=S)N1CCOCC1)(C3)C2	-16.4%	i	11.2µM*	-5.8%	i	i
O=C(CCN1C(=O)c2ccccc2S1(=O)=O)Nc1cc(Cl)ccc1Cl	7.5%	i	-1.8%	3.5%	i	i
Nc1ccc(/C=C/c2ccnc3ccccc23)cc1	·	i	·	·	i	·
O=[N+]([O-])c1c(NCCCO)cc(N2CCN(Cc3ccc4c(c3)OCO4)CC2)c2nonc12	-21.6%	i	-22.3%	-35.6%	16.4µM*	?
COC(=O)C1=C(C)NC2=C(C(=O)CCC2)C1c1cn(Cc2ccc(Cl)cc2Cl)nc1-c1ccccc1 (stereo unspecified)	?	?	-27.1%	-28.2%	?	i
O=C(c1ccc2c(c1)OCO2)N(Cc1cc2ccc(F)cc2nc1N1CCC(O)CC1)CC1CCCO1 (stereo unspecified)	·	·	·	·	·	i
Cn1ccnc1Sc1cc(NCCCO)c([N+](=O)[O-])c2nonc12	?	i	4.11µM*	?	i	?
COc1cc(C2Oc3ccccc3C=C2[N+](=O)[O-])cc(OC)c1OC (stereo unspecified)	5.8µM*	?	5.8µM*	·	?	15.8µM*
C/C(=N\NC(=O)c1ccccc1C)c1ccc(NC(=O)c2cccs2)cc1	-29.9%	i	-2.8%	3.9%	5.8µM*	?
CC(=O)c1ccc(NC(=O)Nc2nnc(-c3ccncc3)s2)cc1	·	i	·	·	i	·
CCOC(=O)c1cc(S(=O)(=O)N2CCN(c3ccc(OC)cc3)CC2)[nH]n1	·	i	·	-2.6%	i	i
Nn1c(CSc2nc3ccccc3o2)nnc1CSc1nc2ccccc2o1	-14.2%	i	-22.0%	-0.7%	?	i
COc1ccc(-c2c(C#N)c(N)nc3c2CCCCCC3)cc1OC	7.4%	i	14.0%	-3.3%	i	i
Cc1[nH]n(-c2ccc(Br)cc2)c(=O)c1C=Nc1ccc(S(=O)(=O)Nc2nccs2)cc1	-20.2%	i	-28.1%	0.7%	?	i
SMILES	HT1080 IDH1KD tx	KB-3-1 tox	HT1080-NT tox	ATXN2 expr inh	KB-V1 cytotox	ATXN viability
Cc1ccccc1NC(=O)c1nc(S(=O)(=O)Cc2ccccc2F)ncc1Cl	·	?	·	·	i	·
Cc1ccc(C2=NC(C(F)(F)F)(C(F)(F)F)c3c(n(-c4ccc(F)cc4)c(=O)[nH]c3=O)N2)cc1	-1.7%	10.3µM*	-2.6%	-12.3%	20.6µM*	i
Cc1cc(C(=O)NCc2cccc(Br)c2)c2c(C)nn(-c3ccccc3)c2n1	·	i	·	2.8%	i	i
CCC(SC1=Nc2ccccc2C2=NC(CC(C)C)C(=O)N12)C(=O)Nc1ccc2c(c1)OCO2 (stereo unspecified)	-22.8%	?	-9.3%	-11.4%	14.6µM*	i
O=C(CC1(O)C(=O)N(CCc2ccccc2)c2ccccc21)c1ccccn1 (stereo unspecified)	24.6%	i	15.1%	-7.2%	i	i
Cc1ccccc1NC(=S)NC(C)CCc1ccccc1 (stereo unspecified)	7.9%	i	-1.1%	-5.8%	i	i
O=C(COc1cccc2cccnc12)Nc1cccc(S(=O)(=O)N2CCCC2)c1	3.1%	i	0.8%	-13.9%	?	i
COc1ccc(NC(=O)c2ccccc2OCc2c(C)noc2C)cc1OC	7.1%	i	3.7%	3.9%	?	i
COc1ccc(NC(=O)C2(C)Cc3c(-c4cccc(C(N)=O)c4)ccnc3O2)cc1 (stereo unspecified)	?	7.31µM*	?	8.1%	?	?
OC(c1cccc(CN2CCCCC2)c1)c1ncc(-c2cccc(C(F)(F)F)c2)[nH]1 (stereo unspecified)	?	i	20.6µM*	-10.1%	i	i
O=C(N/N=C/c1ccc(OC(=O)c2ccc(Br)cc2)cc1)c1ccncc1	0.6%	i	1.1%	0.9%	i	?
CCCCN1C(C(=O)c2ccccc2)=C(OC(=O)CC)c2ccccc2S1(=O)=O	·	14.6µM*	·	?	i	?
CC(=O)Nc1ccc(OCC(O)CN2CCN(c3cccc(Cl)c3)CC2)cc1 (stereo unspecified)	-4.2%	i	-0.4%	-4.3%	16.4µM*	i
Cc1ccc(CCNC(=O)CCCc2nnc3n(C)c(=O)c4sccc4n23)cc1	·	i	·	-12.1%	i	i
